Assay results published in PubChem BioAssay (Tox21).
Results filed as inconclusive are left out. Calls of active or inactive are those of the source. Unless noted, calls follow the shape of the full dose curve.

Tests used:
[1] = molecular target: Acetylcholinesterase (Homo sapiens) (UniProt P22303); assay: Acetylcholinesterase (AChE) small molecule antagonists: colormetric cell-based qHTS assay (AID 1347395); also: nearly all actives have a fitted effect of over 30% in size
Method in brief: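 After overnight attachment at 37 C, SH-SY5Y cells get 30 min compound exposure; detection cocktail (acetylthiocholine, DTNB) then incubates 90 min at 37 C, and absorbance reflects AChE-generated thiocholine.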

[2] = molecular target: Acetylcholinesterase (Homo sapiens) (UniProt P22303); assay: Acetylcholinesterase (AChE) small molecule antagonists: enzyme-based qHTS assay (AID 1347397); conditions: Potency: AChE enzyme activity inhibition; outcome: AChE enzyme activity inhibition; also: nearly all actives have a fitted effect of over 55% in size
Method in brief: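 Colorimetric DTNB readout of acetylthiocholine hydrolysis, 10 min at room temperature, after 30 min room-temperature exposure of 50 mU/mL recombinant human enzyme to compound; DMSO vehicle control.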

[3] = molecular target: Acetylcholinesterase (Homo sapiens) (UniProt P22303); assay: Acetylcholinesterase (AChE) small molecule antagonists: enzyme-based qHTS assay with human liver microsomes (AID 1347399); conditions: Potency: qHTS inhibition; outcome: qHTS inhibition; also: nearly all actives have a fitted effect of over 60% in size
Method in brief: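 Recombinant human AChE (50 mU/mL in the enzyme mix) and human liver microsomes (0.25 mg/mL final) were preincubated with compound and NADPH (0.25 mg/mL final) for 30 min at 37 C. Acetylthiocholine/DTNB was then added; thiocholine was read colorimetrically after 10 min at room temperature.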

[4] = molecular target: Acetylcholinesterase (Homo sapiens) (UniProt P22303); assay: Acetylcholinesterase (AChE) small molecule antagonists: fluorescence cell-based qHTS assay (AID 1347398); conditions: Potency: AChE activity; outcome: AChE activity; also: nearly all actives have a fitted effect of over 50% in size
Method in brief: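 Cellular AChE activity read as thiocholine from acetylthiocholine hydrolysis, detected by Thiolite Green fluorescence at 490/520 nm after 40 min at room temperature. Compounds were pre-incubated 30 min at 37 C on adherent SH-SY5Y cells.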

[5] = molecular target: Aryl hydrocarbon receptor (Homo sapiens) (UniProt P35869); assay: qHTS assay to identify small molecule that activate the aryl hydrocarbon receptor (AhR) signaling pathway (AID 743085; active = well fitted curve in the direction sought with a large enough effect in the repeat runs; an effect the other way counts as inactive or inconclusive;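 also: HG2L7.5c1 human HepG2 liver cells with stably integrated DRE-driven firefly reporter; series mostly up to about 70 µM; nearly all actives have a fitted effect of over 15% in size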)
Chain of Aryl hydrocarbon receptor (Homo sapiens) (P35869 whole entry, looked up): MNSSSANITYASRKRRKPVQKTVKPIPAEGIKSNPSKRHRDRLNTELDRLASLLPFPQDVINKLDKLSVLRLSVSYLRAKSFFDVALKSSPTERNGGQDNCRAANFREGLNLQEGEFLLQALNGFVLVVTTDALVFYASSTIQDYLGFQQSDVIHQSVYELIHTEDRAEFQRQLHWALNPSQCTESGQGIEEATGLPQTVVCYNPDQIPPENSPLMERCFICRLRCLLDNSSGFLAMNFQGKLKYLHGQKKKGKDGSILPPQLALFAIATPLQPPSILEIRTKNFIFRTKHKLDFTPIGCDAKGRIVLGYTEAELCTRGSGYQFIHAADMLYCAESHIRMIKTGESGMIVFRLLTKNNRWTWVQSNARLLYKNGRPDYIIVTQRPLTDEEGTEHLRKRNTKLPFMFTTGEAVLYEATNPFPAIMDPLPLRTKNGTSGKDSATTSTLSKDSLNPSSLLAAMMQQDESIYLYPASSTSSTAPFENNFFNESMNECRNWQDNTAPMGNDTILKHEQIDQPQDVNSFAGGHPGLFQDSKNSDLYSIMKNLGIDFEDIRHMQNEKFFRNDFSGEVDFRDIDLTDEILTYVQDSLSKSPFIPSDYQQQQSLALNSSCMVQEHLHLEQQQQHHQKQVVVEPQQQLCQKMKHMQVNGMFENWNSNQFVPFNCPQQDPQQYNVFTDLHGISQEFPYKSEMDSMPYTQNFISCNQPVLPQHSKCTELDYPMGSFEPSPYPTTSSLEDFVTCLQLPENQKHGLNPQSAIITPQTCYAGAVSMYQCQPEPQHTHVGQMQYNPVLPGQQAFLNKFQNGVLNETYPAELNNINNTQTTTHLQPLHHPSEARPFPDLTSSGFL
Method in brief: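 Stably transfected human liver carcinoma cells (HG2L7.5c1; 20 DRE-firefly luciferase) were incubated 5 h, dosed, and kept 24 h at 37C. Agonism was scored from increased luciferase luminescence.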

[6] = qHTS assay for small molecule agonists of the p53 signaling pathway (AID 651631); also: nearly all actives have a fitted effect of over 15% in size
Method in brief: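 Beta-lactamase reporter activity under p53 response elements was quantified in HCT-116 cells by FRET fluorescence, following 16 h incubation with test compounds at 37 °C and 2 h substrate development at room temperature.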

[7] = molecular target: Glucocorticoid receptor (Homo sapiens) (UniProt P04150); assay: qHTS assay to identify small molecule antagonists of the glucocorticoid receptor (GR) signaling pathway (AID 720692; active = well fitted inhibition curve with a large enough effect in the signal ratio in the repeat runs, not every such curve was filed as active; the % refers to the signal ratio)
Chain of Glucocorticoid receptor (Homo sapiens) (P04150 whole entry, looked up): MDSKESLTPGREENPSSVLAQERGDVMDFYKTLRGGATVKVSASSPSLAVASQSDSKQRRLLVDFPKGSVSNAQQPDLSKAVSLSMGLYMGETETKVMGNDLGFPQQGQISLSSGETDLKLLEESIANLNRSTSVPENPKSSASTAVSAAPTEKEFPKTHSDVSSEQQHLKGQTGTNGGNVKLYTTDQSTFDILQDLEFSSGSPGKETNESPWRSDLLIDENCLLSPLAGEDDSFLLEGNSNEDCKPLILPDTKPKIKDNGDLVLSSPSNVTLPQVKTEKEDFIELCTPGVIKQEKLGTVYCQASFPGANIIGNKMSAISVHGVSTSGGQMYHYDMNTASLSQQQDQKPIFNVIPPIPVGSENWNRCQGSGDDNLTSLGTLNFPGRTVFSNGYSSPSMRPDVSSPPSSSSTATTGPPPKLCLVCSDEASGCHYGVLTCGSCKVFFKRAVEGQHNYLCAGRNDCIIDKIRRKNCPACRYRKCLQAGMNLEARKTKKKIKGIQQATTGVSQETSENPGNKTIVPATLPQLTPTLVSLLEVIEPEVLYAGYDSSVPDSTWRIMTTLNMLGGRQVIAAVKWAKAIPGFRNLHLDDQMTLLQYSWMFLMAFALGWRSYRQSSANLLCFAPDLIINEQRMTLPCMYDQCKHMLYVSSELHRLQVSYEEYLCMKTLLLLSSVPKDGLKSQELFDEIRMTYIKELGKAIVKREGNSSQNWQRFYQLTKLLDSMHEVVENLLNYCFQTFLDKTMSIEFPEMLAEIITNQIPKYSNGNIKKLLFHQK
Method in brief: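 In a 1536-well cell format, compounds were added 4 h after seeding GR-bla HeLa cells, together with dexamethasone at 5 nM final; reporter activity was measured by FRET-substrate fluorescence following 18 h at 37 C.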

Aromatase (Homo sapiens) = Aromatase (Homo sapiens) (UniProt P11511); assay: qHTS assay to identify aromatase inhibitors (AID 743083; active = well fitted curve in the direction sought with a large enough effect in the repeat runs; an effect the other way counts as inactive or inconclusive; also: series mostly up to about 70 µM; nearly all actives have a fitted effect of over 55% in size)
Chain of Aromatase (Homo sapiens) (P11511 whole entry, looked up): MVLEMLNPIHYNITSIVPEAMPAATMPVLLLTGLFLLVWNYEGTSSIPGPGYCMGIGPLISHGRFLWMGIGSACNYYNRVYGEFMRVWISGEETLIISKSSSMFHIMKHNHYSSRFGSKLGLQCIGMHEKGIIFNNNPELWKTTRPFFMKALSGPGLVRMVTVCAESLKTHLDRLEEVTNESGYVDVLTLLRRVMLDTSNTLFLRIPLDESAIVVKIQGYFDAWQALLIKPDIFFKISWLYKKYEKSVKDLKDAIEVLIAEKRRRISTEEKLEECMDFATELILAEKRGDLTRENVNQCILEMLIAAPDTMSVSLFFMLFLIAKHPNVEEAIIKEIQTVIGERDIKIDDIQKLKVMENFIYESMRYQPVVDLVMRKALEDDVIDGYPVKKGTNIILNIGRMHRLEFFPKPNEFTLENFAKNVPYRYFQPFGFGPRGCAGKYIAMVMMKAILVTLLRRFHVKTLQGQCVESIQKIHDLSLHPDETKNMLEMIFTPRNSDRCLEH

[8] = molecular target: Peroxisome proliferator-activated receptor delta (Homo sapiens) (UniProt Q03181); assay: qHTS assay to identify small molecule antagonists of the peroxisome proliferator-activated receptor delta (PPARd) signaling pathway (AID 743215; active = well fitted inhibition curve with a large enough effect in the signal ratio in the repeat runs, not every such curve was filed as active; the % refers to the signal ratio;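 also: cells stimulated with agonist L165041 at 300 nM final during compound exposure; series mostly up to about 62 µM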)
Chain of Peroxisome proliferator-activated receptor delta (Homo sapiens) (Q03181 whole entry, looked up): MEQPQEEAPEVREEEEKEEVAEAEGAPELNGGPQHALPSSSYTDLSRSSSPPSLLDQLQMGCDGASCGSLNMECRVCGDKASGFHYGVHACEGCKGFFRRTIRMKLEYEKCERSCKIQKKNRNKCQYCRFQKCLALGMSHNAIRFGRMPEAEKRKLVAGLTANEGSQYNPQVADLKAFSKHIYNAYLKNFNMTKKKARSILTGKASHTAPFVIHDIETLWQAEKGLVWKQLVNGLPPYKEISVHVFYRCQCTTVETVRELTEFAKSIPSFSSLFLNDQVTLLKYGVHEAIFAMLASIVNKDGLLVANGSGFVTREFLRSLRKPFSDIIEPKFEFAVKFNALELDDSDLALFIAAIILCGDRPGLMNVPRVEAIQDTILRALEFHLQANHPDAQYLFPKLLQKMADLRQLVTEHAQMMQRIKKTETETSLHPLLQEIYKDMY
Method in brief: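 Here, a reporter line (HEK293H, beta-lactamase under a UAS) measures PPARd signaling. Compounds are tested against agonist L165041 at 300 nM final concentration over 17 h at 37 C, with fluorescence read after substrate.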

[9] = qHTS assay for small molecule activators of the heat shock response signaling pathway (AID 743210; active = well fitted activation curve with a large enough effect in the signal ratio in the repeat runs, with a control signal flat, not every such curve was filed as active; the % refers to the signal ratio; also: series mostly up to about 63 µM)
Method in brief: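 Compound exposure lasted 5 h at 37 C in HeLa cells carrying a heat-shock-element-driven beta-lactamase reporter. Read-out: fluorescence intensity after 2.5 h room-temperature loading with LiveBLAzer B/G FRET substrate.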
% is scaled to controls: 0 for no effect and ±100 for the full control effect.

Chain of Acetylcholinesterase (Homo sapiens) (P22303 whole entry, looked up): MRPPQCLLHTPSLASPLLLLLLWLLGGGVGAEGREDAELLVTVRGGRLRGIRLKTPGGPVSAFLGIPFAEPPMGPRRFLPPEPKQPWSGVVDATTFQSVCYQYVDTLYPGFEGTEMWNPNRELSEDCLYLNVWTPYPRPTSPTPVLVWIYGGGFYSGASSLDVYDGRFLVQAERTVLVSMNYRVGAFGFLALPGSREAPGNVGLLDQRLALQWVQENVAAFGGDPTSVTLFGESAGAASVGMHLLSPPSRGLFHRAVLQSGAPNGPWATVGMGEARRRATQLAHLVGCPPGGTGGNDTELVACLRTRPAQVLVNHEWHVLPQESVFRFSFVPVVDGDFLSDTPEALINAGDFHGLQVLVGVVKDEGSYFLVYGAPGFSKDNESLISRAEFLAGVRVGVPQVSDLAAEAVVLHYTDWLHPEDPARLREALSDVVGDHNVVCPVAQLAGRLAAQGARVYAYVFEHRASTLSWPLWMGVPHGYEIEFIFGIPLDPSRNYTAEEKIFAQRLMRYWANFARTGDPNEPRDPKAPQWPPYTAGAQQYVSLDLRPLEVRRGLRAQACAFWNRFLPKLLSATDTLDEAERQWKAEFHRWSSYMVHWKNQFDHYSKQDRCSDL

Nc1ccc([N+](=O)[O-])cc1O
inactive: Potency [1] | Potency [2] | Potency [3]

CC(=O)OCC(=O)[C@@]1(O)[C@H](OC(C)=O)C[C@H]2[C@@H]3CCC4=CC(=O)C=C[C@]4(C)[C@@]3(F)[C@@H](O)C[C@@]21C
inactive: Potency [1] | Potency [2] | Potency [3]

O=c1cccccc1O
inactive: Potency [1] | Potency [2] | Potency [4] | Potency [3]

Nc1cc(C(Cl)=C(Cl)Cl)c(S(N)(=O)=O)cc1S(N)(=O)=O
inactive: Potency [1] | Potency [2] | Potency [3]

CCCCCC=CCC=CCCCCCCCC(=O)OCC
inactive: Potency [1] | Potency [2] | Potency [3]

Cc1ccc(C(N)=O)cc1N
inactive: Potency [1] | Potency [2] | Potency [3]

C=CC(C)(CCC=C(C)C)OC(=O)CC (configuration not stated)
inactive: Potency [1] | Potency [2] | Potency [4] | Potency [3]

Brc1cc(Br)c(Oc2cc(Br)c(Br)cc2Br)cc1Br
inactive: outcome [5] | Potency [1] | Potency [2] | Potency [4] | Potency [3]

CC(C)(C)C(=O)O
inactive: Potency [1] | Potency [2] | Potency [4] | Potency [3]

CC(N=C(NC#N)Nc1ccncc1)C(C)(C)C (configuration not stated)
inactive: Potency [1] | Potency [2] | Potency [3]

C[C@@H](O)[C@H]1C(=O)N2C(C(=O)O)=C(S[C@@H]3CN[C@H](CNS(N)(=O)=O)C3)[C@H](C)[C@H]12
inactive: Potency [1] | Potency [2] | Potency [3]

CCCCCCCC/C=C\CCCCCCCCO
inactive: Potency [1] | Potency [2] | Potency [4] | Potency [3]

C[N+]12CCC(CC1)C(OC(=O)C(O)(c1ccccc1)c1ccccc1)C2 (configuration not stated)
inactive: Potency [6] | Potency [7] | Potency (Aromatase (Homo sapiens)) | outcome [5] | outcome [8] | Potency [1] | Potency [2] | Potency [4] | Potency [3]

CC(=O)CC(C)C
inactive: Potency [6] | Potency (Aromatase (Homo sapiens)) | outcome [5] | outcome [9] | Potency [1] | Potency [2] | Potency [4] | Potency [3]

CN1C[C@H]2c3ccccc3Oc3ccc(Cl)cc3[C@@H]2C1
inactive: Potency [1] | Potency [2] | Potency [3]

CCCCCCCCCC[N+](C)(C)[O-]
inactive: Potency [1] | Potency [2] | Potency [3]

Cc1ccc(/C=N/n2c(-c3ccccc3)csc2=S)cc1
inactive: Potency [1] | Potency [2] | Potency [4] | Potency [3]

CC(C(=O)O)c1ccc2c(c1)Cc1cccnc1O2 (configuration not stated)
inactive: Potency [1] | Potency [2] | Potency [4] | Potency [3]

c1ccc(-c2ccc(-c3ccccc3)cc2)cc1
inactive: Potency (Aromatase (Homo sapiens)) | activity, negative = inhibition [1] -0.11% [at 23.6 µM] | activity change, negative = inhibition [2] 0% [at 23.6 µM] | activity change, negative = inhibition [4] 6.58% [at 23.8 µM] | activity change, negative = inhibition [3] 0.417% [at 23.6 µM]

CC/C=C/CCCCCCCCCCOC(C)=O
inactive: Potency [1] | Potency [2] | Potency [4] | Potency [3]

C=CC(=O)OCCCl
inactive: Potency [1] | Potency [2] | Potency [4] | Potency [3]

CCCCCCCCC(C)=O
inactive: Potency [1] | Potency [2] | Potency [4] | Potency [3]

Cc1ccc(N)cc1[N+](=O)[O-]
inactive: Potency [6] | Potency (Aromatase (Homo sapiens)) | Potency [1] | Potency [2] | Potency [4]

C1=C\CC/C=C\CC/C=C\CC/1
inactive: Potency [6] | Potency [7] | Potency [1] | Potency [2] | Potency [4] | Potency [3]

Cc1ccc(C)c(N)c1
inactive: Potency [6] | Potency [1] | Potency [2] | Potency [4] | Potency [3]

O=C(Oc1ccccc1)c1ccccc1C(=O)Oc1ccccc1
inactive: Potency (Aromatase (Homo sapiens)) | Potency [1] | Potency [2] | Potency [4] | Potency [3]

CN1CCC(N(Cc2cccs2)c2ccccc2)CC1
inactive: Potency [7] | outcome [5] | Potency [1] | Potency [2] | Potency [4] | Potency [3]

CC[N+](CC)(CC)Cc1ccccc1
inactive: Potency [1] | Potency [2] | Potency [4] | Potency [3]

Cc1cc(C(C#N)c2ccc(Cl)cc2)c(Cl)cc1NC(=O)c1cc(I)cc(I)c1O (configuration not stated)
inactive: outcome [5] | Potency [1] | Potency [2] | Potency [4] | Potency [3]

CC(C)(C)c1cc(CCC(=O)NCCCCCCNC(=O)CCc2cc(C(C)(C)C)c(O)c(C(C)(C)C)c2)cc(C(C)(C)C)c1O
inactive: Potency [1] | Potency [2] | Potency [4] | Potency [3]

CC(C)=C1CC[C@@H](C)CC1=O
inactive: Potency [1] | Potency [2] | Potency [4] | Potency [3]

Nc1ccc(F)c([N+](=O)[O-])c1
inactive: Potency [1] | Potency [2] | Potency [4] | Potency [3]

CC(C)C1CCC(C(=O)N[C@H](Cc2ccccc2)C(=O)O)CC1 (some centres not stated)
inactive: Potency [1] | Potency [2] | Potency [4] | Potency [3]

CC(CO)(CO)[N+](=O)[O-]
inactive: Potency [7] | Potency (Aromatase (Homo sapiens)) | Potency [1] | Potency [2] | Potency [4]

COc1cc(C=C2CCC/C(=C\c3ccc(O)c(OC)c3)C2=O)ccc1O
inactive: Potency [1] | Potency [2] | Potency [4] | Potency [3]

Cc1cc(C)c(N)cc1C
inactive: Potency (Aromatase (Homo sapiens)) | outcome [5] | Potency [1] | Potency [2] | Potency [4] | Potency [3]

CC(C)(O)c1ccccc1
inactive: Potency [1] | Potency [2] | Potency [4] | Potency [3]

CC(C)O
inactive: Potency [1] | Potency [2] | Potency [3]

CC(C)(C)NSc1nc2ccccc2s1
inactive: Potency [1] | Potency [2] | Potency [3]
